Results reported in PubChem BioAssay AID743060 (The Scripps Research Institute Molecular Screening Center, 2013).
Where “and” joins values, the source holds several entries; their conditions need not be identical. Equal values may be shown once.

Assay: inhibitors of T. brucei MetRS aminoacylation, late-stage follow-up, biochemical, radioactivity, round 1 (AID 743060)
Settings: purified enzyme, radiolabel aminoacylation, scintillation, 2 h; at 1 µM; stronger effect = higher value

| Compound | inhibition |
| --- | --- |
| COc1ccc(NC(=O)CSc2nnc3c4cc(C)ccc4n(C)c3n2)cc1 | -3.06% |
| CNC(=S)N(CCc1ccccc1)C1CC(=O)N(c2ccc(Br)cc2)C1=O (stereo not given) | 96.6% |
| O=C(NCCc1nc2ccccc2[nH]1)c1ccc(Cl)cc1 | 20.1% |
| COc1ccccc1NC(=O)Cn1cc(C(=O)C(=O)N2CCOCC2)c2ccccc21 | -14.4% |
| CC(CC(=O)Nc1cccc(Br)c1)=NNC(=O)c1ccc(O)cc1O | 36.5% |
| O=C(NCc1nc2ccccc2[nH]1)C1=C[C@H](c2ccccc2)C[C@H](OCc2ccc(CO)cc2)O1 | 7.32% |
| Cc1ccc(C(=O)NCCc2nc3ccccc3[nH]2)cc1C | -10.8% |
| CC(C)OCCCN1CC(=O)N2C(c3cccc([N+](=O)[O-])c3)c3[nH]c4ccccc4c3C[C@H]2C1=O (stereo not given in full) | 50% |
| CN(CC(=O)Nc1ccc(Cl)cc1)C(=O)c1ccc(-n2cncn2)c([N+](=O)[O-])c1 | 38% |
| COc1ccccc1NS(=O)(=O)c1cccc(NC(=O)Nc2ccccc2)c1 | 57% |
| O=C(Cn1cc(C(=O)C(=O)N2CCOCC2)c2ccccc21)NCC1CCCO1 (stereo not given) | -3.8% |
| Brc1cnc2nc(SCc3nc4ccccc4[nH]3)[nH]c2c1 | 23.7% |
| O=C(NCc1nc2ccccc2[nH]1)C1=C[C@@H](c2ccccc2)C[C@@H](OCc2ccc(CO)cc2)O1 | 44.6% |
| COc1cccc(NC(=O)CSc2nnc3c(n2)[nH]c2ccc(C)cc23)c1 | 97.7% |
| O=C(CC=NOCc1ccc([N+](=O)[O-])cc1)Nc1ccc(Br)cc1 | 32.2% |
| Cc1cccc(NC(=O)C2CC(=O)n3c(nc4ccccc43)N2)c1 (stereo not given) | 3% |
| COc1cccc(NC(=O)C2CC(=O)n3c(nc4ccccc43)N2)c1 (stereo not given) | 5.53% |
| COc1ccc(CCN(C(=S)Nc2ccccc2)C2CC(=O)N(c3ccc(Cl)cc3)C2=O)cc1 (stereo not given) | 92.7% |

| Compound | inhibition |
| --- | --- |
| O=C(NNC(=O)c1cc(-c2ccc(Cl)c(Cl)c2)nc2ccccc12)Nc1ccccc1 | 59.7% |
| CC(=O)c1c[nH]c(C(=O)NCc2cccc(C(F)(F)F)c2)c1 | 44.6% |
| COc1ccccc1-n1c(SCC(=O)Nc2ccc(Cl)cc2)nc(O)c(Cc2ccccc2)c1=O | 2.04% |
| O=C(CC(=O)Nc1cccc(Cl)c1)NN=Cc1ccccc1 | 28.2% |
| O=C1[C@@H]2Cc3c([nH]c4ccccc34)C(c3cccc([N+](=O)[O-])c3)N2C(=O)CN1CCCO (stereo not given in full) | 63.2% |
| CCCCCCCCCC1NC(C(=O)O)Cc2c1[nH]c1ccccc21 (stereo not given) | 64.7% |
| O=C(NCc1nc2ccccc2[nH]1)C1=C[C@@H](c2ccc(Br)cc2)C[C@@H](OCc2ccc(CO)cc2)O1 | 62.1% |
| Cc1ccc(CNC(=O)CSc2nnc3c(n2)[nH]c2ccc(C)cc23)cc1 | 76.3% |
| CCN(CC)C(=O)C(=O)c1cn(CC(=O)Nc2cccc(C(F)(F)F)c2)c2ccccc12 | 95.4% |
| O=C(Nc1ccc(F)c(Cl)c1)C1CC(=O)n2c(nc3ccccc32)N1 (stereo not given) | 44.9% and 55.3% |
| CC(=O)N(CCc1ccccc1)C1CC(=O)N(c2ccc(Cl)cc2)C1=O (stereo not given) | -16.2% |
| CC(C)c1nc2ccc(C(=O)N(C)CCc3nc4ccc(F)cc4[nH]3)cc2o1 | -1.99% |
| O=C(Cn1cc(C(=O)C(=O)N2CCOCC2)c2ccccc21)Nc1cccc(C(F)(F)F)c1 | 87.5% |
| CCc1ccc2[nH]c3nc(SCC(=O)NCc4cccc(OC)c4)nnc3c2c1 | 4.75% |
| O=C(CCC(=O)Nc1cccc([N+](=O)[O-])c1)NN=Cc1cccs1 | 6.25% |
| O=C(NCc1nc2ccccc2[nH]1)C1=C[C@H](C2CC2)C[C@H](OCc2ccc(CO)cc2)O1 | -3.3% |
| O=C(NCCc1nc2ccccc2[nH]1)c1ccc(Cl)c([N+](=O)[O-])c1 | 89.8% |
